# KinaseGlo FLuc = blocks Kinase-Glo luciferase, a counter-screen artifact | Potency, µM (highest dose often 38.3 µM), inactives show at the highest dose activity change, negative = inhibition, hits mostly inhibitors | 200,000 tested, 0.28% active | AID 1379 | Q27757 | Kinase-Glo luciferase, ATP luminescence, 8 min; also: % is scaled to controls: 0 for no effect and ±100 for the full control effect; nearly all actives have a fitted effect of over 60% in size
#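 Light output from Kinase-Glo luciferase with luciferin and 10 uM ATP in 50 mM imidazole pH 7.2, KCl, MgCl2, Tween 20, BSA; compound pin-delivered, 8-min ambient incubation, then luminescence read.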
# FLuc counter = firefly luciferase modulation, counter-screen for miR-21 project; purified FLuc, Km substrates, luminescence inhibition; Potency, µM (doses to about 57.5 µM), without a hit: at the top dose activity change, negative = inhibition, actives largely listed as inhibitors; 360,000 tested, 6.9% active;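 also: plate controls were vehicle for no effect and reference inhibitor for full effect; nearly all actives have a fitted effect of over 55% in size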
# Target sequence (P08659 whole entry, looked up): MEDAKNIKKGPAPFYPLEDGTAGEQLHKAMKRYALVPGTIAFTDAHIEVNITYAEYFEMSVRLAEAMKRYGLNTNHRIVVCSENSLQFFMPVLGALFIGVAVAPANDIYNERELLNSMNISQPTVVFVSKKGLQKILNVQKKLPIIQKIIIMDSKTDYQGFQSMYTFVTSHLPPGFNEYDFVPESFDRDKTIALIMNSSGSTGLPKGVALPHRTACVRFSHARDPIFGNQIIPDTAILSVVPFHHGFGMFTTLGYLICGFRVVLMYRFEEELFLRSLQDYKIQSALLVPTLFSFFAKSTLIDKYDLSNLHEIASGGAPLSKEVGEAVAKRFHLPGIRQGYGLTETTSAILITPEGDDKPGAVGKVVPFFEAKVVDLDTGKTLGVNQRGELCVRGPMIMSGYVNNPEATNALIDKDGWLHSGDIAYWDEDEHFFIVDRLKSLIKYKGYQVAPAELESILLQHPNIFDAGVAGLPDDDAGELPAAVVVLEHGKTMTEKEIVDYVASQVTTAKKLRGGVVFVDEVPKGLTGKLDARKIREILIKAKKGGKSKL
#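 Biochemical qHTS of compounds, final roughly 60 µM downward over six points, against 10 nM purified firefly luciferase using Km concentrations of substrates (10 uM D-luciferin, 10 uM ATP) in Tris acetate pH 7.5 buffer; luminescence output.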
# SMN2 splice up = increases expression of the SMN2 splice variant. HEK293 SMN2-luciferase splicing reporter, luminescence, 30-36 h. Potency, µM (top dose mostly 46.1 µM), for inactives: at the highest dose activity change, positive = activation, most hits filed as activators. 210,000 tested, 2.8% active. AID 1458; also: % of control where 0% means no effect; nearly all actives have a fitted effect of over 55% in size
#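 HEK293 cells carry an SMN2 […]–luciferase reporter in which exon 7 inclusion puts luciferase in frame. Cells were plated 10-12 h before compound addition, then incubated 30-36 h at 37C. ONE-Glo luminescence was read; sodium butyrate at 4.5 mM final served as control.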
# NPC1 promoter act = activators of NPC1 promoter; Huh7 NPC1 promoter luciferase reporter, 24 h; Potency, µM (titrated, usually from 9.22 µM), for inactives: at the highest dose activation, usual class: activators; 320,000 tested, 2.4% active; AID 485313; also: % of control where 0% means no effect; nearly all actives have a fitted effect of over 60% in size
#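 Stably transfected Huh7 (NPC1 promoter→luciferase), 1500 cells/well in Opti-MEM + 10% FBS, 2 h settle, then compound 24 h at 37 °C. Luminescence after 10 min with Amplite reagent.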
# ELG1 genotoxic = induces genotoxicity in HEK293T cells with luciferase-tagged ELG1 | HEK293T ELG1-luciferase reporter, luminescence, 16 h | Potency, µM (titrated, usually from 46 µM), for inactives: at the top dose activity change, positive = activation, hits mostly activators | 330,000 tested, 1.3% active; also: % of control where 0% means no effect; nearly all actives have a fitted effect of over 60% in size
#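 After overnight (16 hr) compound treatment at 37 °C, ELG1-luciferase HEK293T cells were lysed with ONE-Glo; luminescence quantified 30 min later at room temperature.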
# Rab9 prom act = activators of Rab9 promoter; Huh7 Rab9 promoter-luciferase reporter, luminescence, 24 h; Potency, µM (highest dose often 9.22 µM), inactives show top-dose activation, negative = inhibition, usual class: activators; AID 485297; 320,000 tested, 2.8% active; also: % of control where 0% means no effect; nearly all actives have a fitted effect of over 60% in size
#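 Stable Rab9-luc Huh7, 1500 cells/well, 2 h settle; cmpd in DMSO, 24 h, 37 °C/5% CO2; luciferase reagent 10 min RT; luminescence.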
# * hit, by the source's call; ? = inconclusive; · = no result shown; [ ] = remark or other dose. Rows were chosen to be rich in hits. Some 7.3% of all compounds tested hit in one or more screens of this group. Calls follow the shape of the dose curve; as a rule, active = well fitted curve in the direction sought with a large enough effect; inconclusive = small, poorly fitted or top-dose-only effect, or another doubt; inactive = no such curve, though single readings can be large; an effect the other way counts as inactive or inconclusive. Potency is read from the fitted curve at half-maximal effect.
SMILES,KinaseGlo FLuc,FLuc counter,SMN2 splice up,NPC1 promoter act,ELG1 genotoxic,Rab9 prom act
Cc1ccc(C)c(NC(=O)C(=O)NCCc2csc3nc(-c4ccccc4C)nn23)c1,·,-7%,·,·,·,·
Cn1c(/C(C#N)=C/c2ccc(O)cc2)nc2ccccc21,·,12µM*,·,?,?,?
CN(C)S(=O)(=O)Oc1cccc(C(=O)Nc2ccc(Cl)c(Cl)c2)c1,-3%,4.8µM*,6%,3.5µM*,16%,2µM*
CN(CC(=O)Nc1cccc(F)c1)S(=O)(=O)c1ccc2c(c1)n(C)c(=O)c(=O)n2C,·,1%,-1%,·,·,·
CC(=O)c1cc2c(cc1N/C(=N/S(=O)(=O)c1ccc(F)cc1)c1ccccc1)OCO2,·,-7%,·,·,·,·
Cc1ccc(Cl)cc1N1CCN(C(=O)c2sc3nc4n(c(=O)c3c2C)CCC4)CC1,·,-1%,·,·,·,·
Cc1ccc2nc(C3CCCCC3)[nH]c2c1,·,9.5µM*,·,1.8µM*,?,2.8µM*
CCn1nnnc1SCC(=O)Nc1nc2ccc(OC)cc2s1,0%,12µM*,20%,23%,2%,20%
C(=N\NCc1ccccc1)/c1ccc2ncccc2c1,·,4.3µM*,·,1.1µM*,2.6µM*,1.6µM*
c1ccc(-c2noc(C34CC5CC(CC(C5)C3)C4)n2)nc1,1%,11µM*,13µM*,?,15µM*,?
c1cnc(SCCOc2ccc3c(c2)CCC3)nc1,-2%,1.7µM*,13µM*,2.8µM*,4.6µM*,1.6µM*
Cc1ccc(Cc2nc3ccccc3nc2SCC(=O)Nc2ccc3c(c2)OCO3)cc1,·,4%,·,·,·,·
Cc1ccc(C)n1-c1cccc(S(=O)(=O)N2CCOCC2)c1,-1%,3%,15%,-11%,26µM*,-6%
Cc1ccc(S(=O)(=O)Nc2cc3c(cc2NCc2ccccc2)n(C)c(=O)n3C)c(C)c1,·,?,10µM*,·,·,·
Clc1ccc(Nc2nc(-c3cccnc3)cs2)cc1,-1%,11µM*,22%,-1%,?,6%
CC(=O)O[C@]12CC[N@+]3(C)CCCC[C@@H]3[C-]1Nc1ccccc12,-2%[7.66 µM],·,4%[9.22 µM],·,·,·
COCCNC(=O)CCCn1c(SCC(=O)c2ccc(Br)cc2)nc2c(sc3ccccc32)c1=O,·,1%,?,·,·,·
COc1cccc(CNC(=O)Cn2nc3c(cc2=O)CCCC3)c1OC,·,0%,·,·,·,·
CCOc1ccc(OCC(=O)c2c(O)c3ccccc3oc2=O)cc1,-5%,?,8%,0%,6%,-3%
O=C(c1cc2ccccc2o1)N1CCCC1,-1%,-18%,·,1%,13%,12%
Cc1ccc(O)c(-c2cc(-c3cccc(F)c3)n[nH]2)c1,-4%,?,?,-3%,10%,-9%
O=C(Cc1nc2ccccc2s1)c1ccc(O)cc1O,0%,?,?,3.2µM*,?,3.2µM*
Cc1nn(-c2ccccc2)c(Cl)c1/C=N/NS(=O)(=O)c1ccc(Br)cc1,4%,0%,-6%,-3%,4%,-6%
Cc1ccc(-c2cn3c(n2)sc2cc(C(=O)NC4CCCCC4)ccc23)cc1,·,0%,·,·,·,·
CCOc1ccc(CCNS(=O)(=O)c2cc(Br)cc3c2N(C(C)=O)CC3)cc1OCC,·,3%,·,·,·,·
SMILES,KinaseGlo FLuc,FLuc counter,SMN2 splice up,NPC1 promoter act,ELG1 genotoxic,Rab9 prom act
CCN(Cc1ccccc1)C(=O)c1ccc(C(=O)N(CC)Cc2ccccc2)cc1,·,8%,·,-11%,-4%,-7%
CCCCOC(=O)c1ccc(NC(=O)c2ccc3c(c2)CCCN3S(C)(=O)=O)cc1,·,-13%,8%,·,·,·
Cc1c(Cc2ccccc2)c(=O)oc2cc(OC(=O)c3ccccc3)ccc12,3%,?,-11%,-5%,5%,-3%
O=c1c2cc3c(cc2nc2sc(Nc4ccccc4)nn12)OCO3,·,3µM*,16%,·,·,·
O=C(COC(=O)c1cc(=O)[nH]c2ccccc12)c1ccccc1,-4%,2.7µM*,5%,0%,-8%,0%
Cc1ccc(C2=Nc3ccc(Br)cc3C(c3ccncc3)=NN2)cc1,13%,27µM*,-99%,-3%,3%,27%
O=S(=O)(c1ccc(F)cc1)N1CCC2(CC1)OCCO2,-1%,7%,15%,2%,2%,1%
COc1cccc(/C=N/Nc2cc(Cl)nc(C)n2)c1O,-2%,3µM*,·,?,7%,2%
COc1ccc(-c2nc3ccccc3s2)cc1NC(=O)COc1ccc(C)cc1,·,-2%,1.3µM*,·,·,·
CCCCN(CC)CCNC(=O)Cn1cnc2sc(C)c(S(=O)(=O)N3CCN(c4ccccc4OC)CC3)c2c1=O,·,1%,-1%,·,·,·
COCCNc1cc(C)nc2cc(-c3ccc(C)cc3)nn12,-5%,6µM*,-2%,?,?,?
Clc1ccc(-c2csc(-c3cccnc3)n2)s1,·,13µM*,·,22%,11%,24%
O=C(OCc1nc2ccccc2s1)c1ccccc1O,-17%,8.5µM*,-4%,7%,?,24%
CCOc1ccc2c(c1)sc(=NC(=O)C1CC1)n2C,-4%,7.6µM*,11µM*,·,·,·
COc1ccc(/C=N/Nc2nc3ccccc3s2)cc1O,-9%,0.24µM*,17%,?,2.3µM*,?

# High-throughput results as filed in PubChem BioAssay.
